{"source": "PubChem BioAssay (NCI)", "note": "The panel holds about 83,000 compounds, 20% with a hit somewhere; the sample as a whole holds those more often.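 Values shown are percent growth following 48 h exposure of cells in 96-well plates to a single concentration of compound; below 10 was considered active.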 Activity calls are given as the source filed them.", "data": [{"tested_on": "UACC-62 melanoma", "assay": "NCI-60 one-dose screen, 48 h (100 = growth as untreated, 0 = no growth, -100 = all killed)", "conditions": "10 µM unless noted", "values": [{"smiles": "O=C(CSc1nc2ccc([N+](=O)[O-])cc2[nH]1)Nc1ccc(F)c(Cl)c1", "growth": "5.92% (active)"}, {"smiles": "Cc1cc(C)c(O)c(CNCCCCCCNCc2cc(C)cc(C)c2O)c1", "growth": "-68.9% (active)"}, {"smiles": "CS(=O)(=O)c1cccnn1", "growth": "90.7% (inactive)"}, {"smiles": "Cc1ccc(S(=O)(=O)Nc2ccccc2)cc1N", "growth": "90.8% (inactive)"}, {"smiles": "Nc1cc(C(=O)O)[nH]c(=S)n1", "growth": "95.2% (inactive)"}, {"smiles": "COc1ccc(-c2nc3ccccn3c2/C=C/C(=O)c2cc(OC)c(OC)c(OC)c2)cc1OC", "growth": "19.9% (inactive)"}, {"smiles": "O=C(Nc1cccc2cccnc12)c1cc(C(=O)c2ccc(Cl)cc2)n2ccc(-c3ccncc3)cc12", "growth": "104% (inactive)"}, {"smiles": "Cc1cccc(C[C@H](NC(=O)Nc2ccc(C)cc2F)C(=O)N[C@@H]2C(=O)N3C[C@H](O)C[C@H]3C(=O)N3CCN(C)C[C@H]3C(=O)N[C@@H](C)C(=O)N3C[C@H](C)C[C@H]3C(=O)O[C@H]2C)c1", "growth": "31.4% (inactive)"}, {"smiles": "O=C1COCCN1c1ccc(NCc2cn(Cc3cccc4ccccc34)c3ccccc23)cc1", "growth": "41.7% (inactive)"}, {"smiles": "COc1ncnc2c(-c3ccccc3)cn(COCc3ccccc3)c12", "growth": "40.4% (inactive)"}, {"smiles": "O=C1CN(Cc2ccc(C(=O)NO)cc2)C(=O)[C@@H](Cc2ccccc2)N1", "growth": "99.2% (inactive)"}, {"smiles": "CC(C)C1=NOC(=O)C1=Cc1cn(-c2ccco2)nc1-c1ccccc1", "growth": "87.6% (inactive)"}, {"smiles": "c1ccc(-c2nnc(-c3c[nH]c4ncccc34)s2)cc1", "growth": "81.2% (inactive)"}, {"smiles": "COCCCNc1nc(NC(=O)c2cc(Br)cc(C(F)(F)F)c2)cc(-c2cccnc2)n1", "growth": "90.5% (inactive)"}, {"smiles": "CCn1cc(-c2cc(-c3ccc(Cl)cc3)nc(N)n2)c(-c2ccc(Br)cc2)n1", "growth": "60.7% (inactive)"}, {"smiles": "CCOC(CNC(=O)c1cccc([N+](=O)[O-])c1)OCC", "growth": "88% (inactive)"}, {"smiles": "Cc1cccc([N+](=O)[O-])c1I", "growth": "107% (inactive)"}, {"smiles": "CCOc1cc(NC(=O)c2ccccc2)c(OCC)cc1N", "growth": "106% (inactive)"}, {"smiles": "CN(C)CCOc1ccc(/C(=C(/CCCl)c2ccccc2)c2ccccc2)cc1", "growth": "-21.7% (active)"}, {"smiles": "Nc1nc(N)c2c(n1)NC(c1ccc(F)cc1)C1CCc3ccccc3C1=N2", "note": "(stereo unspecified)", "growth": "47.5% (inactive)"}, {"smiles": "CNC(=O)c1cc(Oc2ccc3nc(NC(=O)c4ccc5ncccc5c4)sc3c2)ccn1", "growth": "94.9% (inactive)"}, {"smiles": "CC1(C)CC[C@]23CC[C@]4(C)[C@H](CC[C@@H]5[C@@]6(C)C/C(=C/c7ccncc7)C(=O)C(C)(C)[C@@H]6CC[C@]54C)[C@H]2[C@H]1OC3=O", "growth": "56.4% [100 µM] (inactive)"}, {"smiles": "CC1=CC[C@@H]2C(C)(C)C(=O)CC[C@@]2(C)[C@@H]1COc1ccc2ccc(=O)oc2c1", "growth": "41.9% (inactive)"}, {"smiles": "COc1ccc(/C=C/C=C\\C(=O)c2ccc(-n3ccnc3)cc2)cc1", "growth": "79.1% (inactive)"}, {"smiles": "CCc1cccc(Cl)c1", "growth": "101% (inactive)"}, {"smiles": "Cc1ccc(S(=O)(=O)n2cc(C(=O)C(=O)N3CCCCC3)c3ccccc32)cc1", "growth": "49.5% (inactive)"}, {"smiles": "Cn1cc(-c2noc(-c3cn(C)c4ncc(F)cc34)n2)c2cc(Cl)ccc21", "growth": "77.8% (inactive)"}, {"smiles": "O=C(Nc1cccc2ccccc12)c1cc2ccccc2cc1O", "growth": "17.4% (inactive)"}, {"smiles": "C#C[C@]1(O)CC[C@H]2[C@@H]3CC=C4c5nc(Nc6ncccn6)sc5CC[C@]4(C)[C@H]3CC[C@@]21C", "growth": "1.81% (active)"}, {"smiles": "CC(=O)OC[C@]12CC[C@@H](C(=O)CBr)[C@@H]1[C@H]1CC[C@@H]3[C@@]4(C)CCCNC(C)(C)[C@@H]4CC[C@@]3(C)[C@]1(C)CC2", "growth": "-90.9% [100 µM] (active)"}, {"smiles": "O=S(=O)(c1ccc(N/N=C\\c2ccccc2Cl)cc1)c1ccc(N/N=C/c2ccccc2Cl)cc1", "growth": "73.2% (inactive)"}, {"smiles": "Nc1nc(Cl)c2ncn(Cc3cc4c(cc3I)OCO4)c2n1", "growth": "45.7% (inactive)"}, {"smiles": "Cc1ccc2c(c1)/C(=N\\N=C/c1cn(C(C)C)c3ccccc13)C(=O)N2", "growth": "50.1% (inactive)"}, {"smiles": "O=C1CC(c2ccccc2)Cc2nc3ccc(Cl)cc3cc21", "note": "(stereo unspecified)", "growth": "29.3% (inactive)"}, {"smiles": "C=C(C)[C@@H]1CC[C@]2(C(N)=O)CC[C@]3(C)[C@H](CC[C@@H]4[C@@]5(C)CC[C@H](O)C(C)(C)[C@@H]5CC[C@]43C)[C@@H]12", "growth": "-23.2% [100 µM] (active)"}, {"smiles": "COc1ccc(-c2cc(-c3ccc(Cl)cc3)nc(SCCCCCCC(=O)NO)n2)cc1", "growth": "14.9% (inactive)"}, {"smiles": "Cc1cc[n+](CCCCCCCCCC[n+]2ccc(C)cc2)cc1", "growth": "92.6% (inactive)"}, {"smiles": "CCCSc1nc(N)nc2nc[nH]c12", "growth": "87.6% (inactive)"}]}, {"tested_on": "LOX IMVI melanoma", "assay": "NCI-60 one-dose screen, 48 h (100 = growth as untreated, 0 = no growth, -100 = all killed)", "conditions": "10 µM unless noted", "values": [{"smiles": "O=C(CSc1nc2ccc([N+](=O)[O-])cc2[nH]1)Nc1ccc(F)c(Cl)c1", "growth": "24.2% (inactive)"}, {"smiles": "Cc1cc(C)c(O)c(CNCCCCCCNCc2cc(C)cc(C)c2O)c1", "growth": "-85% (active)"}, {"smiles": "CS(=O)(=O)c1cccnn1", "growth": "85.2% (inactive)"}, {"smiles": "Cc1ccc(S(=O)(=O)Nc2ccccc2)cc1N", "growth": "91.3% (inactive)"}, {"smiles": "Nc1cc(C(=O)O)[nH]c(=S)n1", "growth": "100% (inactive)"}, {"smiles": "COc1ccc(-c2nc3ccccn3c2/C=C/C(=O)c2cc(OC)c(OC)c(OC)c2)cc1OC", "growth": "4.18% (active)"}, {"smiles": "O=C(Nc1cccc2cccnc12)c1cc(C(=O)c2ccc(Cl)cc2)n2ccc(-c3ccncc3)cc12", "growth": "101% (inactive)"}, {"smiles": "Cc1cccc(C[C@H](NC(=O)Nc2ccc(C)cc2F)C(=O)N[C@@H]2C(=O)N3C[C@H](O)C[C@H]3C(=O)N3CCN(C)C[C@H]3C(=O)N[C@@H](C)C(=O)N3C[C@H](C)C[C@H]3C(=O)O[C@H]2C)c1", "growth": "38.5% (inactive)"}, {"smiles": "O=C1COCCN1c1ccc(NCc2cn(Cc3cccc4ccccc34)c3ccccc23)cc1", "growth": "91% (inactive)"}, {"smiles": "COc1ncnc2c(-c3ccccc3)cn(COCc3ccccc3)c12", "growth": "56% (inactive)"}, {"smiles": "O=C1CN(Cc2ccc(C(=O)NO)cc2)C(=O)[C@@H](Cc2ccccc2)N1", "growth": "111% (inactive)"}, {"smiles": "CC(C)C1=NOC(=O)C1=Cc1cn(-c2ccco2)nc1-c1ccccc1", "growth": "39.3% (inactive)"}, {"smiles": "c1ccc(-c2nnc(-c3c[nH]c4ncccc34)s2)cc1", "growth": "97% (inactive)"}, {"smiles": "COCCCNc1nc(NC(=O)c2cc(Br)cc(C(F)(F)F)c2)cc(-c2cccnc2)n1", "growth": "104% (inactive)"}, {"smiles": "CCn1cc(-c2cc(-c3ccc(Cl)cc3)nc(N)n2)c(-c2ccc(Br)cc2)n1", "growth": "88.5% (inactive)"}, {"smiles": "CCOC(CNC(=O)c1cccc([N+](=O)[O-])c1)OCC", "growth": "89.1% (inactive)"}, {"smiles": "Cc1cccc([N+](=O)[O-])c1I", "growth": "101% (inactive)"}, {"smiles": "CCOc1cc(NC(=O)c2ccccc2)c(OCC)cc1N", "growth": "100% (inactive)"}, {"smiles": "CN(C)CCOc1ccc(/C(=C(/CCCl)c2ccccc2)c2ccccc2)cc1", "growth": "-84.6% (active)"}, {"smiles": "Nc1nc(N)c2c(n1)NC(c1ccc(F)cc1)C1CCc3ccccc3C1=N2", "note": "(stereo unspecified)", "growth": "52.8% (inactive)"}, {"smiles": "CNC(=O)c1cc(Oc2ccc3nc(NC(=O)c4ccc5ncccc5c4)sc3c2)ccn1", "growth": "99.6% (inactive)"}, {"smiles": "CC1(C)CC[C@]23CC[C@]4(C)[C@H](CC[C@@H]5[C@@]6(C)C/C(=C/c7ccncc7)C(=O)C(C)(C)[C@@H]6CC[C@]54C)[C@H]2[C@H]1OC3=O", "growth": "76.7% [100 µM] (inactive)"}, {"smiles": "CC1=CC[C@@H]2C(C)(C)C(=O)CC[C@@]2(C)[C@@H]1COc1ccc2ccc(=O)oc2c1", "growth": "87.9% (inactive)"}, {"smiles": "COc1ccc(/C=C/C=C\\C(=O)c2ccc(-n3ccnc3)cc2)cc1", "growth": "93.5% (inactive)"}, {"smiles": "CCc1cccc(Cl)c1", "growth": "103% (inactive)"}, {"smiles": "Cc1ccc(S(=O)(=O)n2cc(C(=O)C(=O)N3CCCCC3)c3ccccc32)cc1", "growth": "71.9% (inactive)"}, {"smiles": "Cn1cc(-c2noc(-c3cn(C)c4ncc(F)cc34)n2)c2cc(Cl)ccc21", "growth": "52.5% (inactive)"}, {"smiles": "O=C(Nc1cccc2ccccc12)c1cc2ccccc2cc1O", "growth": "13.7% (inactive)"}, {"smiles": "C#C[C@]1(O)CC[C@H]2[C@@H]3CC=C4c5nc(Nc6ncccn6)sc5CC[C@]4(C)[C@H]3CC[C@@]21C", "growth": "26.9% (inactive)"}, {"smiles": "CC(=O)OC[C@]12CC[C@@H](C(=O)CBr)[C@@H]1[C@H]1CC[C@@H]3[C@@]4(C)CCCNC(C)(C)[C@@H]4CC[C@@]3(C)[C@]1(C)CC2", "growth": "-91.6% [100 µM] (active)"}, {"smiles": "O=S(=O)(c1ccc(N/N=C\\c2ccccc2Cl)cc1)c1ccc(N/N=C/c2ccccc2Cl)cc1", "growth": "95.1% (inactive)"}, {"smiles": "Nc1nc(Cl)c2ncn(Cc3cc4c(cc3I)OCO4)c2n1", "growth": "11.8% (inactive)"}, {"smiles": "Cc1ccc2c(c1)/C(=N\\N=C/c1cn(C(C)C)c3ccccc13)C(=O)N2", "growth": "20% (inactive)"}, {"smiles": "O=C1CC(c2ccccc2)Cc2nc3ccc(Cl)cc3cc21", "note": "(stereo unspecified)", "growth": "29.7% (inactive)"}, {"smiles": "C=C(C)[C@@H]1CC[C@]2(C(N)=O)CC[C@]3(C)[C@H](CC[C@@H]4[C@@]5(C)CC[C@H](O)C(C)(C)[C@@H]5CC[C@]43C)[C@@H]12", "growth": "-72.8% [100 µM] (active)"}, {"smiles": "COc1ccc(-c2cc(-c3ccc(Cl)cc3)nc(SCCCCCCC(=O)NO)n2)cc1", "growth": "-17.6% (active)"}, {"smiles": "Cc1cc[n+](CCCCCCCCCC[n+]2ccc(C)cc2)cc1", "growth": "91.4% (inactive)"}, {"smiles": "CCCSc1nc(N)nc2nc[nH]c12", "growth": "99.3% (inactive)"}]}]}
